Results on 25 molecules are retold here after the antibiotic and cytotoxicity screens of Wong et al. (2023).

Each structure is given as a SMILES string. In all, about 39,000 compounds went through this assay and about 3,300 (8.5%) were called active. For the sample, actives were picked, then their nearest neighbours and some compounds at random.

In this assay the test system is HepG2. Kind of assay: cytotoxicity call (relative viability < 0.9). To be noted: 10 µM.
As for `C[C@@H]1CCCCO[C@@H](CN(C)C(=O)Cc2ccccc2)[C@H](C)CN([C@@H](C)CO)C(=O)c2cc(NC(=O)Nc3ccc(C(F)(F)F)cc3)ccc2O1`, the cytotoxicity call was “inactive”.

Take `O=C(O)Cn1nnnc1-c1ccc(F)cc1`: the cytotoxicity call is “inactive”.

Take `C[C@@H]1CCCCO[C@H](CN(C)S(=O)(=O)c2ccc(F)cc2)[C@@H](C)CN([C@H](C)CO)C(=O)c2cc(NC(=O)c3ccccc3)ccc2O1`: the cytotoxicity call was “inactive”.

In the case of `C[C@H](CO)N1C[C@H](C)[C@@H](CN(C)Cc2ccc(C(=O)Nc3ccccc3N)cc2)Oc2ccc(NC(=O)Nc3ccc(F)cc3)cc2CC1=O`, the cytotoxicity call was “inactive”.

Take `OCc1ncc[nH]1`: the cytotoxicity call is “inactive”.

Regarding `CO[C@H](CN(C)S(=O)(=O)c1cn(C)cn1)[C@H](C)CN(C(=O)Nc1ccc(C(F)(F)F)cc1)[C@@H](C)CO`, the cytotoxicity call is “inactive”.

As to `C[C@H](CO)N1C[C@H](C)[C@H](CN(C)C(=O)Nc2cccc3ccccc23)Oc2ncc(-c3cccc(C(F)(F)F)c3)cc2C1=O`, the cytotoxicity call was “inactive”.

On to `COc1ccc(NC(=O)Nc2ccc3c(c2)C(=O)N([C@H](C)CO)C[C@@H](C)[C@H](CN(C)C(=O)C2CCCCC2)OCCCC[C@H](C)O3)cc1`, for which the cytotoxicity call was “inactive”.

`COc1ccc(NC(=O)Nc2ccc3c(c2)C(=O)N([C@H](C)CO)C[C@@H](C)[C@H](CN(C)S(=O)(=O)c2ccccc2)OCCCC[C@H](C)O3)cc1`: the cytotoxicity call was “active”.

As for `CCCCC[C@@H](C[C@@H](CC(=O)O)O[C@H]1O[C@@H](CO)[C@@H](O[C@H]2O[C@@H](CO)[C@@H](O)[C@@H](O)[C@@H]2O)[C@@H](O)[C@@H]1O)OC(=O)C[C@H](O)C[C@H](CCCCC)O[C@H]1O[C@@H](CO)[C@@H](O)[C@@H](O)[C@@H]1O`, the cytotoxicity call is “inactive”.

As for `C[C@H]1[C@H]([Si](C)(C)F)[C@@H](CCO)O[C@]12C(=O)N(Cc1ccccc1)c1ccc(N3C(=O)c4ccccc4Oc4ccccc43)cc12`, the cytotoxicity call was “inactive”.

In the case of `Cc1ccc(S(=O)(=O)N(C)C[C@@H]2Oc3cc(C#Cc4ccncc4)ccc3S(=O)(=O)N([C@H](C)CO)C[C@H]2C)cc1`, the cytotoxicity call is “active”.

In the case of `COc1ccc(S(=O)(=O)N(C)C[C@H]2Oc3cc(C#CC4CC4)ccc3S(=O)(=O)N([C@H](C)CO)C[C@@H]2C)cc1`, the cytotoxicity call is “inactive”.

Take `CCOc1ccn(-c2ccc(F)cc2)c(=O)c1C(=O)Nc1ccc(Oc2ccnc(N)c2Cl)c(F)c1`: the cytotoxicity call was “inactive”.

For the molecule `N[C@@H](CN1C=CC(=O)C(=O)C1)C(=O)O`, the cytotoxicity call was “inactive”.

As for `C[C@@H]1CN([C@H](C)CO)C(=O)c2cc(NC(=O)NC3CCCCC3)ccc2O[C@@H](C)CCCCO[C@H]1CN(C)Cc1ccc(C(F)(F)F)cc1`, the cytotoxicity call was “inactive”.

Turning to `COc1ccc([Si](C)(C)[C@@H]2[C@@H](CC(=O)N(CCO)Cc3ccccc3)O[C@]3(C(=O)N(Cc4ccc(N5C(=O)c6cccc7cccc5c67)cc4)c4ccccc43)[C@H]2C)cc1`, the cytotoxicity call is “active”.

`Cc1ccc(S(=O)(=O)N(C)C[C@H]2Oc3ccc(NC(=O)NC(C)C)cc3CC(=O)N([C@@H](C)CO)C[C@@H]2C)cc1`: the cytotoxicity call is “inactive”.

For the molecule `Cc1ccc(S(=O)(=O)Nc2ccc3c(c2)C(=O)N([C@H](C)CO)C[C@@H](C)[C@H](CN(C)C(=O)Nc2cccc4ccccc24)OCCCC[C@H](C)O3)cc1`, the cytotoxicity call is “active”.

As for `C[C@H]1CN([C@@H](C)CO)C(=O)Cc2cc(NC(=O)Nc3ccc4c(c3)OCO4)ccc2O[C@@H]1CN(C)Cc1ccc(Cl)c(Cl)c1`, the cytotoxicity call is “inactive”.

On to `Cc1noc(C)c1S(=O)(=O)Nc1ccc2c(c1)C(=O)N([C@H](C)CO)C[C@H](C)[C@@H](CN(C)Cc1ccc(C(F)(F)F)cc1)OCCCC[C@H](C)O2`, for which the cytotoxicity call is “inactive”.

As for `Cc1ccc(S(=O)(=O)Nc2ccc3c(c2)C(=O)N([C@H](C)CO)C[C@@H](C)[C@@H](CN(C)C(=O)Cc2ccccc2)OCCCC[C@H](C)O3)cc1`, the cytotoxicity call is “inactive”.

For the molecule `C[C@@H]1CCCCO[C@@H](CN(C)C(=O)Nc2ccc(C(F)(F)F)cc2)[C@@H](C)CN([C@H](C)CO)C(=O)c2cc(NS(=O)(=O)c3ccc(F)cc3)ccc2O1`, the cytotoxicity call was “active”.

For `C[C@@H]1CN([C@@H](C)CO)C(=O)Cc2cc(NS(=O)(=O)c3ccccc3)ccc2O[C@H]1CN(C)S(=O)(=O)c1cn(C)cn1`, the cytotoxicity call was “inactive”.

For `C[C@H](CO)N1C[C@H](C)[C@H](CN(C)C(=O)Nc2cccc3ccccc23)Oc2ncc(-c3cc4ccccc4o3)cc2C1=O`, the cytotoxicity call was “inactive”.
